Several values for one entry are separate records, joined by “and”; a condition that tells them apart may be missing. Equal values may be shown once. Records with an inconclusive call do not appear. The source holds several records for some structures; these can differ, active in one and inactive in another. Activity calls are given as the source filed them. Rule for the calls: active = hit-call score of the fitted dose curve at least 0.9, where 1 is the maximum; inconclusive = response in the unintended direction; inactive = score below 0.9.
Each molecule was assayed against Estrogen receptor beta (Homo sapiens) (UniProt Q92731) (assay: OT_ER_ERbERb_0480: Odyssey Thera (OT) 8-hour HEK293T Protein-Complementation Assay for Estrogen Receptor-beta/-beta Homodimer (AID 2283357)).
Description: OT_ER_ERbERb_0480 is a cell-based assay that uses HEK293T, a human kidney cell line, with measurements taken at 8 hours after chemical dosing in a 384-well plate.OT_ER_ERbERb_0480 is one of one assay component(s) measured or calculated from the OT_ER_ERbERb_0480 assay. It is designed to make measurements of protein fragment complementation, a form of binding reporter, as detected with fluorescence intensity signals by Protein-fragment Complementation technology.Data from the assay component OT_ER_ERbERb_0480 was analyzed into 1 assay endpoint. This assay endpoint, OT_ER_ERbERb_0480, was analyzed in the positive analysis fitting direction relative to DMSO as the negative control and baseline of activity. Using a type of binding reporter, measures of receptor for gain-of-signal activity can be used to understand the binding at the pathway-level as they relate to the gene ESR2. Furthermore, this assay endpoint can be referred to as a primary readout, because the performed assay has only produced 1 assay endpoint. To generalize the intended target to other relatable targets, this assay endpoint is annotated to the nuclear receptor intended target family, where the subfamily is steroidal.
Protein-fragment complementation assay, or PCA, is a method for the identification and quantification of protein-protein interactions. In the PCA, the proteins of interest ("bait" and "prey") are each covalently linked to fragments of a third protein (e.g. DHFR, which acts as a "reporter"). Interaction between the bait and the prey proteins brings the fragments of the reporter protein in close proximity to allow them to form a functional reporter protein whose activity can be measured. The OT ER beta / ER beta assay is a homodimer PCA of the ligand binding domain (LBD; amino acids 310-547) of human ER beta stably expressed in HEK293T cells. […] Cells are fixed in 4 percent formaldehyde and stained with Draq5 (BioStatus) to identify cells prior to signal detection. Fluorescent signal in the basal state of the assay is very low and is primarily punctuate and cytoplasmic. Modulation of this assay is quantified as an increase in mean fluorescence intensity in the nucleus (for agonists) or in the nucleus and cytoplasm (antagonists) relative to vehicle controls, and can be quantified on a high content imaging device or a laser scanning cytometer. The latter instrument is favored for this assay because of the rapid mode of data acquisition, the ability to acquire data from the entire cell population in a well (as opposed to a fraction of the well on the high content devices) and the larger dynamic range typically achieved with this instrument. To assess sensitivity of the ER beta/ER beta LBD assay to ligand, cells were treated with the ER agonist 17- beta-estradiol (E2) in 10-point concentration- response format for 8 hours and monitored response on a laser scanning plate cytometer (Acumen eX3; TTP Lab Tech).

Estrogen receptor beta (Homo sapiens), sequence (Q92731 whole entry, looked up, the tested form may be a part): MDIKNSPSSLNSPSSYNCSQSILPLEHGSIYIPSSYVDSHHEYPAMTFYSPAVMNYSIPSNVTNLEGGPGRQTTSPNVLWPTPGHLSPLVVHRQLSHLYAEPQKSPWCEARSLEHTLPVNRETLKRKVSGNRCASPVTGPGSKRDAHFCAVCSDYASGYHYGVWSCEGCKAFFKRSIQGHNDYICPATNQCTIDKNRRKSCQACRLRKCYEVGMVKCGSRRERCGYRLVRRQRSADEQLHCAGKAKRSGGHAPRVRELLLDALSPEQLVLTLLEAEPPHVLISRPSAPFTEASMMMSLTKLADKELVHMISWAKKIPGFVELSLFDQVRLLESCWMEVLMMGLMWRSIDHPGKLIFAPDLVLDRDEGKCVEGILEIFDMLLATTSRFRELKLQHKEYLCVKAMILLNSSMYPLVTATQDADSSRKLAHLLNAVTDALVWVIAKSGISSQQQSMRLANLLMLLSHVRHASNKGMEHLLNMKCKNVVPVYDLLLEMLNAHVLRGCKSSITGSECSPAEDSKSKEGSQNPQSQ

SMILES | outcome | AC50
O=C(Nc1ccc(Cl)cc1)Nc1ccc(Cl)c(Cl)c1 | inactive | –
CCCCCCCCCCCC[N+](C)(C)C | inactive | –
COc1cc(C(=O)NC2CCN(C)CC2)ccc1Nc1ncc2c(n1)N(C1CCCC1)CC(F)(F)C(=O)N2C | inactive | –
CO[C@H]1/C=C/O[C@@]2(C)Oc3c(C)c(O)c4c(O)c(c(/C=N/N5CCN(C)CC5)c(O)c4c3C2=O)NC(=O)/C(C)=C\C=C\[C@H](C)[C@H](O)[C@@H](C)[C@@H](O)[C@@H](C)[C@H](OC(C)=O)[C@@H]1C | inactive | –
CC(C)(C)c1csc(-c2cc3cc(OCc4ccccc4CC(=O)O)ccc3o2)n1 | inactive | –
CCN(CC)C(=O)c1cc(S(=O)(=O)Cc2ccccc2)c(N2CCC(c3ccccc3)CC2)cc1N(CC)CCN(C)C | inactive | –
OC12N=C(c3ccccc3)SC1Cc1cc(Cl)ccc12 (stereo not given) | inactive | –
CCCCCc1ccc(N)cc1 | inactive | 65.3 µM (active) and 55.7 µM (active) and 56.6 µM (active)
CCCCCCCCCCCO | inactive | –
CCCOC(=O)c1cc(O)c(O)c(O)c1 | – | 25.4 µM (active)
Cc1occc1C(=O)Nc1ccc(C(=O)N2CCC(F)(F)/C(=C\C(=O)N3CCC(N4CCCCC4)CC3)c3ccccc32)cc1 | inactive | –
CC1(C)NC(=O)N(c2ccc([N+](=O)[O-])c(C(F)(F)F)c2)C1=O | inactive | –
CCCCCCCCCCCCO | inactive | –
O=C(O)Cc1cc(I)c(Oc2ccc(O)c(I)c2)c(I)c1 | inactive | –
Cc1ccc2oc(CN(Cc3ccccc3)C(=O)Nc3c(F)cc(F)cc3F)c(-c3ccc(Cl)cc3)c2c1 | inactive | –
CCO[Si](CCCNC(N)=O)(OCC)OCC | inactive | –
CCOC(=O)O[C@H](C)OC(=O)c1ccc2c(c1)cc(C(=O)NC1CCN(C(C)C)CC1)n2Cc1cc(-c2ccc(Cl)s2)on1 | inactive | –
O=C1O[C@H]([C@@H](O)CO)C(O)=C1O | inactive | –
CC[C@@H]1C[C@H](N(Cc2cc(C(F)(F)F)cc(C(F)(F)F)c2)C(C)=O)c2cc(C(F)(F)F)ccc2N1C(=O)OC(C)C | inactive | –
CCCCCCCC[Si](OCC)(OCC)OCC | inactive | –

SMILES | outcome | AC50
CCCCOC(=O)c1ccc(O)cc1 | – | 4.69 µM (active) and 5.25 µM (active) and 5.52 µM (active)
CC(C)(c1cc(Br)c(O)c(Br)c1)c1cc(Br)c(O)c(Br)c1 | inactive | –
CC(=O)N1CCN(c2ccc(OC[C@H]3CO[C@](Cn4ccnc4)(c4ccc(Cl)cc4Cl)O3)cc2)CC1 | inactive | –
Cc1cc2c(cc1C(F)(F)F)N(C(=O)Nc1ccc(Oc3cccnc3C)nc1)CC2 | inactive | –
CCCCCCCCOC(=O)c1cc(O)c(O)c(O)c1 | – | 12.4 µM (active)
O=c1ccc2ccccc2o1 | inactive | –
Oc1ccc2ccccc2c1 | – | 37.7 µM (active)
CCN(Cc1cccc(S(=O)(=O)O)c1)c1ccc(C(=C2C=CC(=[N+](CC)Cc3cccc(S(=O)(=O)O)c3)C=C2)c2ccccc2S(=O)(=O)[O-])cc1 | inactive | –
COc1cccc([C@H](O)C2CCN(CCc3ccc(F)cc3)CC2)c1OC | inactive | –
O=C1CCC(C2CCCCC2)CC1 | inactive | –
NCc1cccc(C2CCN(C(=O)c3ccc(C#Cc4ccccc4F)o3)CC2)c1 | inactive | –
Cc1c2ccccc2c(C)c2c1ccc1ccccc12 | inactive | –
COCC(C)OCC(C)OCC(C)O (stereo not given) | inactive | –
Cc1cc(F)ccc1-c1cc(N2CC[C@@H](O)[C@H]2CO)ncc1N(C)C(=O)C(C)(C)c1cc(C(F)(F)F)cc(C(F)(F)F)c1 | inactive | –
Clc1ccccc1C(c1ccccc1)(c1ccccc1)n1ccnc1 | inactive | –
CN1C(=O)N(c2ccccc2Br)Cc2cnc(Nc3ccc4c(c3)OCC(CO)O4)nc21 (stereo not given) | inactive | –
CCCCOC(=O)CC(CC(=O)OCCCC)(OC(C)=O)C(=O)OCCCC | inactive | –
c1ccc(C[n+]2cccc3ccccc32)cc1 | inactive | –
CC(C)(O)c1ccc(CNC(=O)c2cccnc2Oc2ccc3nonc3c2)cc1 | inactive | –

Source: PubChem BioAssay (EPA / NIEHS)
